# gsp agonist = activates gsp, the McCune-Albright syndrome mutation; gsp mutant cells, cAMP HTRF, 30 min; Potency, µM (titrated, usually from 76.9 µM), most hits filed as activators; actives 0.13% (n = 340,000); active means well fitted activation curve with a large enough effect; inconclusive means small, poorly fitted or top-dose-only effect, or another doubt; inactive means no such curve, though single readings can be large or run the other way; cell line not stated here;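 further: phosphodiesterase inhibitor Ro 20-1724 added with compounds to block cAMP breakdown; nearly all actives have a fitted effect of over 60% in size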
#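 Cells stably selected in G418 were plated at 2000/well, grown 16-24 hr, then given compounds in DMSO with the PDE inhibitor […] (300 uM solution added) for 30 min at 37C; cAMP was read by HTRF.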
# RXFP1 ag = RXFP1 (human) receptor agonism | HEK293T-RXFP1 cAMP TR-FRET, 30 min; response scale: percent of porcine relaxin response, buffer zero | Potency, µM (top dose mostly 57.5 µM), usual class: activators | actives 0.3% (n = 370,000); further: nearly all actives have a fitted effect of over 60% in size
# Target sequence (Q9HBX9 whole entry, looked up): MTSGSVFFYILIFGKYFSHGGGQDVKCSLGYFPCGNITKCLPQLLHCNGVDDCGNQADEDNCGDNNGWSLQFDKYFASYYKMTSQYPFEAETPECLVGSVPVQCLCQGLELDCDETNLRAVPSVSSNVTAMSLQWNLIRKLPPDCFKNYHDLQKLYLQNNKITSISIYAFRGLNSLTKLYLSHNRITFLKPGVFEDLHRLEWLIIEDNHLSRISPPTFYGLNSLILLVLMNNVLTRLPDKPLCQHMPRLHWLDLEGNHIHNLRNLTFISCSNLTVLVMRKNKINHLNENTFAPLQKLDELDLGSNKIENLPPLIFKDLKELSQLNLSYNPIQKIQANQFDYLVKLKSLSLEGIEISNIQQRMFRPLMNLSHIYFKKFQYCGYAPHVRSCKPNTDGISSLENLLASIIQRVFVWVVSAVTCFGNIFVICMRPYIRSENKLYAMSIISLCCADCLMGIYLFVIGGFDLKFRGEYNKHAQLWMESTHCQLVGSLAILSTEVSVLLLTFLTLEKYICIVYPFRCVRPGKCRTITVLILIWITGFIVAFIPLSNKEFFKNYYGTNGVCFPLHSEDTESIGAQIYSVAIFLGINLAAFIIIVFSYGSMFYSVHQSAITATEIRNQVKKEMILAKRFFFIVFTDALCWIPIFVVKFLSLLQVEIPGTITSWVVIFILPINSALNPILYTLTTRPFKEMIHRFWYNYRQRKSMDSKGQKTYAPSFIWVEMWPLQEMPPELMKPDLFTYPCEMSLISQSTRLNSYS
#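 HEK293 cells stably expressing RXFP1, treated 30 min at 37C with compounds plus PDE4 inhibitor Ro 20174; cAMP measured by HTRF TR-FRET. Normalized to buffer and 29 nM porcine relaxin; EC50 by Hill fit.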
# gsp antag = gsp mutant antagonism; Potency, µM (top dose mostly 76.9 µM), hits mostly inhibitors; gsp-mutant cells, cAMP HTRF, 30 min; actives 0.4% (n = 340,000); calls by dose curve; cell line not stated here;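 further: intracellular cAMP measured with PDE inhibitor Ro 20-1724 present during compound exposure; nearly all actives have a fitted effect of over 65% in size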
#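 Cells in G418 medium, seeded 16-24 h, 37C; buffer exchange to DPBS + 1 mM CaCl2, 0.5 mM MgCl2, 0.05% BSA; cpds in DMSO + […] (300 uM stock), 30 min 37C; HTRF cAMP detection.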
# Mm-Cpn inhibitor = blocks the Methanococcus maripaludis chaperonin Mm-Cpn. purified Mm-Cpn ATPase, ADP Transcreener TR-FRET. Potency, µM (doses to about 76.9 µM), hits mostly inhibitors. actives 0.031% (n = 330,000). AID 504842; further: nearly all actives have a fitted effect of over 80% in size
#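 Purified archaeal Mm-CPN (25nM final) preincubated 10 min at 37degC with compound, then 10uM ATP for 30 min at 37degC; ADP measured by HTRF Transcreener TR-FRET; buffer 30 mM TRIS pH 7.4, 100mM KCl, 5mM MgCl2, 1mM DTT.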
# RXFP1 antagonist = antagonists of human relaxin receptor RXFP1; Q9HBX9; HEK293-RXFP1, relaxin-stimulated cAMP HTRF, 30 min; stronger effect = lower value; activity change, negative = inhibition, % at 57.5 µM; actives 0.59% (n = 350,000); AID 1259400;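 active means activity change of -60% or lower, but not beyond a set lower limit; inconclusive means change between -60% and -40%, or beyond the set limit; inactive means change above -40%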
# CCT modulator = changes cytosolic chaperonin activity; AID 651819; actives 0.3% (n = 360,000); purified chaperonin ATPase assay, HTRF ADP detection, 30 min; activity change, % (test concentration not listed), hits read low; in the data active means activity change below about -30%
#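 TRiC at 40 or 20 nM final (batch-dependent) in 30 mM Tris pH 7.4, 100 mM KCl, 5 mM MgCl2, 1 mM DTT, with compound at single 76 uM and 10 uM ATP, 30 min at 37 deg C. ADP detected by HTRF Transcreener, 665/615 ratio.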
# Hits are given with their value; i = inactive; ? = inconclusive; nt = no result given; ! = repeats disagree; [ ] = dose if it differs, or a comment. In the library only some 1.2% were active in any assay of this set; here they are far more common. Unless noted, the call rests on the fitted dose curve; in most records, active means well fitted curve in the direction sought with a large enough effect; inconclusive means small, poorly fitted or top-dose-only effect, or another doubt; inactive means no such curve, though single readings can be large; an effect the other way counts as inactive or inconclusive.
SMILES,gsp agonist,RXFP1 ag,gsp antag,Mm-Cpn inhibitor,RXFP1 antagonist,CCT modulator
CCOC(=O)C1=C(CN2CCN(c3cc(C)ccc3C)CC2)NC(=O)NC1c1ccccc1 (stereo not given),nt,i,nt,nt,nt,nt
Clc1ccccc1CN(Cc1ccco1)Cc1nnnn1C1CCCC1,i,i,20µM,i,i,-70
Cc1cc2nc3ccc(N(C)C)cc3nc2cc1N,i,nt,i,nt,nt,-39.8
CC1Sc2n(c3ccccc3[n+]2C)N=C1c1ccccc1 (stereo not given),i,i,i,i,i,-34
CC(NC(=O)/C(C#N)=C/c1ccc([N+](=O)[O-])o1)c1ccccc1 (stereo not given),i,i,i,i,-75,i
CCCC(=O)Nc1ncnc2c1ncn2[C@@H]1O[C@@H]2COP(=O)(O)O[C@H]2[C@H]1OC(=O)CCC,nt,0.16µM,i,i[15.4 µM],nt,i
COc1ccc(-c2noc(CSc3nnc(C)n3-c3ccc(C)c(C)c3)n2)c(OC)c1,nt,i,nt,nt,i,nt
Cc1ccc(C(=O)Nc2sc(C(=O)N(C)C)c(C)c2C#N)cc1,i[15.4 µM],i,i,i,i,i
CC1=CC(C)(C)N2C(=O)C3(C(C#N)=C(N)OC4=C3C(=O)CCC4)c3c(C)c(C)cc1c32 (stereo not given),i,i,i,i,i,i
O=C(Nc1nnc(S(=O)(=O)N2CCc3ccccc32)s1)c1cccc(Cl)c1,nt,i,nt,nt,i,nt
COc1ccc(NC(=S)c2ccc3ccccc3n2)cc1,i,i,i,i,i,i
CCOC(=O)c1ccc(NC(=O)CS(=O)(=O)Cc2nc(-c3ccc(C)cc3)oc2C)cc1,nt,i,nt,nt,i,nt
CSc1nsc(SC)c1C(=O)Nc1ccc(C(C)(C)C)cc1,?,i,i,i,i,i
Cc1ccnn1CCC(=O)N1CCCC(Nc2ccc(C(C)C)cc2)C1 (stereo not given),i,nt,nt,nt,i,i
COc1ccc2nc(NC(=O)c3nc(S(=O)(=O)Cc4ccc(C)cc4)ncc3Cl)sc2c1,nt,i,nt,nt,-91,nt
COc1ccc(OC)c(CNC(=O)c2ccc(Sc3ccc(Cl)cc3)c(NC(C)=O)c2)c1,nt,i,nt,nt,i,nt
Cc1ccc(NC(=O)N2CCCC(C(=O)O)C2)cc1 (stereo not given),i,i,i,i,i,-43
O=C(Nc1cccc(C(F)(F)F)c1)c1ccc2nc(-c3ccco3)c(-c3ccco3)nc2c1,i,i,i,i,-97.1,i
Cc1csc(C(=O)O)c1NC(=O)c1c(Cl)cccc1Cl,i,i,i,i,i,-87
COc1ccc(-c2nnc(SCC(=O)Nc3ccccc3OC)o2)cc1,i,i,i,i,i,i
Cc1c(CCC(=O)O)c(=O)oc2cc3occ(-c4ccc(Cl)cc4)c3cc12,i,i,i,i,i,i
O=C(NCc1nc2ccccc2[nH]1)C1=C[C@H](c2ccc(Br)cc2)C[C@H](OCc2ccc(CO)cc2)O1,i,i,i,nt,nt,-49
CCOc1ccc(NC(=O)NC(C)c2c(-n3cccc3)sc3c2CCN(CC)C3)cc1 (stereo not given),nt,i,nt,nt,i,nt
CCOC(=O)c1cnc2ccc(OCC)cc2c1NCc1ccccc1,i,i,14.1µM,i,nt,i
Cc1ccc2[nH]c(=S)cc(C)c2c1,i,i,i,i,i,i
SMILES,gsp agonist,RXFP1 ag,gsp antag,Mm-Cpn inhibitor,RXFP1 antagonist,CCT modulator
CCOC(=O)c1ccccc1NC(=O)c1cncc(Br)c1,i[15.4 µM],i,i,i,i,-37
O=C(CCCn1c(=S)[nH]c2cc3c(cc2c1=O)OCO3)NCc1cccc(Cl)c1,i,?,i,i,-102.8,i
COC(=O)CCc1c(C)c(C(=O)c2ccc(F)cc2)c2ccccn12,i[15.4 µM],i,i,i,i,i
Cc1c(C(=O)Nc2ccc(F)cc2)c2ccccn2c1CCc1ccncc1,i[15.4 µM],i,11.2µM,i,i,i
O=[N+]([O-])c1ccc(NN=Cc2cc(Br)ccc2O)nc1,i,nt,i,nt,-74,i
CC(=O)Nc1cc(C(=O)N2CCCC2)ccc1S(=O)(=O)c1ccc(C)cc1,i,i,i,i,i,i
C[C@H]1C[C@H]2[C@@H]3CCC4=CC(=O)C=C[C@]4(C)[C@H]3C(=O)C[C@]2(C)[C@@]1(O)C(=O)CO,nt,nt,nt,nt,i,nt
COc1ccccc1-c1nnc(SC(C(=O)c2c[nH]c3ccccc23)c2ccccc2)n1C (stereo not given),i,i,35µM,i,i,i
Cc1cc(NC(=O)CSc2nc3ccsc3c(=O)n2CCCC(=O)NCCc2ccccc2)no1,i[15.4 µM],i,i,i,-79,i
COc1ccc(NC(=O)Cc2ccccc2)cn1,i[15.4 µM],i,i,i,i,i
NC(=S)n1[nH]c(-c2ccc([N+](=O)[O-])cc2)c(N=Nc2ccc(O)cc2)c1=O,i,i,i,i,i,i
COC(=O)Sc1nc(N2CCOCC2)c2c(c1C#N)CC(C)(C)OC2,14.1µM,i,i,i,i,i
Cc1cccc(C)c1Nc1c(-c2ccccc2F)nc2cccc(C)n12,nt,i,nt,nt,-100.1,nt
NC(=O)CC[C@@H]1NC(=O)[C@H](Cc2ccccc2)NC(=O)[C@H](Cc2ccc(O)cc2)NC(=O)CCSSC[C@@H](C(=O)N2CCC[C@H]2C(=O)N[C@@H](CCCN=C(N)N)C(=O)NCC(N)=O)NC(=O)[C@H](CC(N)=O)NC1=O,nt,nt,nt,nt,i,nt
COc1cc(C2c3c(-c4ccccc4O)n[nH]c3C(=O)N2Cc2ccco2)ccc1OCC(C)C (stereo not given),nt,i,nt,nt,-67.9,nt
CCc1ccc(/C=C2\SC(=S)N(CCCC(=O)NCCCN3CCOCC3)C2=O)cc1,i,nt,nt,nt,i,i
CCC(Sc1ccc2nnc(-c3cccnc3)n2n1)C(=O)O (stereo not given),2.5µM,14µM,i,?,nt,i
C[n+]1c2n(c3ccccc31)N=C(c1ccc(Cl)cc1)CS2,i,i,i,i,i,i
CCOC(=O)c1sc(=NC(=O)c2ccc(C)cc2)n(C)c1C,i[15.4 µM],i,i,?,i,i
CCn1c(/C=C/c2ccc(O)c(O)c2)nc2ccccc2c1=O,i,i,i,i,i,i
CN(C)CCCN(C(=O)COc1ccc(Cl)cc1)c1nc2cc3c(cc2s1)OCO3,i,i,i,i,i,-35
Oc1c(C=Nc2ccccc2)sc2ccccc12,i,i,i,i,-70,i
CC(C)CCn1c(=O)c2ccccc2n2c(CCC(=O)NCC3CCCO3)nnc12 (stereo not given),32µM,?,i,i,i,i
CCCCC(O)(c1ccc(F)cc1)C(CN1CCOCC1)c1ccc(Cl)cc1 (stereo not given),i,i,i,i,-77,i
CC(C)OCCCn1c(=O)c2ccccc2n2c(CCC(=O)N3CCN(c4ccccn4)CC3)nnc12,20µM,i,i,i,i,i
O=[N+]([O-])c1ccc(C=NNC(=S)NN=Cc2ccc([N+](=O)[O-])cc2)cc1,i,nt,i,nt,-62,i

# Compound activity: PubChem BioAssay, National Center for Advancing Translational Sciences (NCATS)
